Test results taken from the supplement of paper PMC8728848.
This excerpt belongs to a sample that is enriched for the strongest signals.

Experiments:
Assay in all cases: glycan array binding signal (z-score within array); higher = stronger binding
Settings in all cases: glycan notation: IUPAC condensed, linker removed
[1] = target: Fuc(a1-2)Gal(b1-3)GlcNAc(b1-3)[Fuc(a1-2)Gal(b1-3)GlcNAc(b1-6)]GalNAc
In short: (§1)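 From the Consortium for Functional Glycomics database, 3228 arrays were curated, keeping only those whose protein sequence was available. Binding is given as a within-array Z-score averaged across arrays sharing a protein sequence and across linkers. Negative Z-scores can be read as non-binding.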

[2] = target: Fuc(a1-2)Gal(b1-4)Fuc(a1-3)]GlcNAc(b1-2)Man(a1-3)[Fuc(a1-2)Gal(b1-4)[Fuc(a1-3)]GlcNAc(b1-2)Man(a1-6)]Man(b1-4)GlcNAc(b1-4)GlcNAc
In short: as §1

[3] = target: Fuc(a1-2)Gal(b1-4)GlcNAc(b1-2)Man(a1-3)[Fuc(a1-2)Gal(b1-4)GlcNAc(b1-2)Man(a1-6)]Man(b1-4)GlcNAc(b1-4)GlcNAc
In short: as §1

[4] = target: Fuc(a1-2)Gal(b1-4)[Fuc(a1-3)]GlcNAc(b1-2)Man(a1-3)[Fuc(a1-2)Gal(b1-4)[Fuc(a1-3)]GlcNAc(b1-2)Man(a1-6)]Man(b1-4)GlcNAc(b1-4)[Fuc(a1-6)]GlcNAc
In short: as §1

[5] = target: Fuc(a1-2)Gal(b1-4)[Fuc(a1-3)]GlcNAc(b1-3)Gal(b1-4)[Fuc(a1-3)]GlcNAc
In short: as §1

[6] = target: Fuc(a1-2)[Gal(a1-3)]Gal(b1-3)GalNAc(b1-3)Gal(a1-4)Gal(b1-4)Glc
In short: as §1

[7] = target: Fuc(a1-2)[Gal(a1-3)]Gal(b1-4)Glc
In short: as §1

[8] = target: Fuc(a1-2)[Gal(a1-3)]Gal(b1-4)[Fuc(a1-3)]Glc
In short: as §1

[9] = target: Fuc(a1-2)[GalNAc(a1-3)]Gal
In short: as §1

[10] = target: Fuc(a1-2)[GalNAc(a1-3)]Gal(b1-3)GlcNAc(b1-3)GalNAc
In short: as §1

[11] = target: Fuc(a1-2)[GalNAc(a1-4)]Gal(b1-4)GlcNAc
In short: as §1

[12] = target: Fuc(a1-3)[Gal(b1-4)]GlcNAc(b1-3)Gal(b1-4)[Fuc(a1-3)]GlcNAc
In short: as §1

[13] = target: Gal(b1-3)GalNAc(b1-3)Gal(a1-4)Gal(b1-4)Glc
In short: as §1

[14] = target: Gal(b1-3)GlcNAc(b1-3)Gal(b1-4)Glc
In short: as §1

[15] = target: Gal(b1-3)[Fuc(a1-4)]GlcNAc(b1-2)Man(a1-3)[Gal(b1-3)[Fuc(a1-4)]GlcNAc(b1-2)Man(a1-6)]Man(b1-4)GlcNAc(b1-4)[Fuc(a1-6)]GlcNAc
In short: as §1

[16] = target: Gal(b1-4)GlcNAc(b1-3)Gal(b1-4)Glc
In short: as §1

[17] = target: Gal(b1-4)GlcNAc(b1-3)Gal(b1-4)GlcNAc(b1-2)[Gal(b1-4)GlcNAc(b1-3)Gal(b1-4)GlcNAc(b1-6)]Man(a1-6)[Gal(b1-4)GlcNAc(b1-3)Gal(b1-4)GlcNAc(b1-2)Man(a1-3)]Man(b1-4)GlcNAc(b1-4)[Fuc(a1-6)]GlcNAc
In short: as §1

[18] = target: Gal(b1-4)GlcNAc(b1-3)Gal(b1-4)GlcNAc(b1-3)Gal(b1-4)GlcNAc(b1-3)Gal(b1-4)GlcNAc(b1-2)[Gal(b1-4)GlcNAc(b1-3)Gal(b1-4)GlcNAc(b1-3)Gal(b1-4)GlcNAc(b1-3)Gal(b1-4)GlcNAc(b1-6)]Man(a1-6)[Gal(b1-4)GlcNAc(b1-3)Gal(b1-4)GlcNAc(b1-3)Gal(b1-4)GlcNAc(b1-3)Gal(b1-4)GlcNAc(b1-2)Man(a1-3)]Man(b1-4)GlcNAc(b1-4)[Fuc(a1-6)]GlcNAc
In short: as §1

[19] = target: Gal(b1-4)GlcNAc(b1-3)Gal(b1-4)GlcNAc(b1-3)Gal(b1-4)GlcNAc(b1-3)Gal(b1-4)GlcNAc(b1-3)Gal(b1-4)GlcNAc(b1-2)[Gal(b1-4)GlcNAc(b1-3)Gal(b1-4)GlcNAc(b1-3)Gal(b1-4)GlcNAc(b1-3)Gal(b1-4)GlcNAc(b1-3)Gal(b1-4)GlcNAc(b1-6)]Man(a1-6)[Gal(b1-4)GlcNAc(b1-3)Gal(b1-4)GlcNAc(b1-3)Gal(b1-4)GlcNAc(b1-3)Gal(b1-4)GlcNAc(b1-3)Gal(b1-4)GlcNAc(b1-2)Man(a1-3)]Man(b1-4)GlcNAc(b1-4)[Fuc(a1-6)]GlcNAc
In short: as §1

[20] = target: Gal(b1-4)GlcNAc(b1-3)[Fuc(a1-3)GlcNAc(b1-6)]Gal(b1-4)Glc
In short: as §1

Gal6P(b1-4)GlcNAc = target: Gal6P(b1-4)GlcNAc
In short: as §1

Gal6S(b1-4)GlcNAc6S = target: Gal6S(b1-4)GlcNAc6S
In short: as §1

[21] = target: GalNAc(b1-3)Gal(a1-6)Gal(b1-4)Glc
In short: as §1

GalNAc(b1-4)GlcNAc = target: GalNAc(b1-4)GlcNAc
In short: as §1

[22] = target: GalNAc(b1-4)GlcNAc(b1-2)Man
In short: as §1

[23] = target: GalNAc(b1-4)GlcNAc(b1-3)GalNAc(b1-4)GlcNAc
In short: as §1

Glc(b1-4)Glc = target: Glc(b1-4)Glc
In short: as §1

[24] = target: GlcNAc(a1-4)Gal(b1-4)GlcNAc
In short: as §1

[25] = target: GlcNAc(a1-4)Gal(b1-4)GlcNAc(b1-3)Gal(b1-4)Glc
In short: as §1

[26] = target: GlcNAc(a1-4)Gal(b1-4)GlcNAc(b1-3)Gal(b1-4)GlcNAc(b1-3)Gal(b1-4)GlcNAc
In short: as §1

[27] = target: GlcNAc(b1-3)Gal(b1-4)GlcNAc(b1-2)Man(a1-3)[GlcNAc(b1-3)Gal(b1-4)GlcNAc(b1-2)Man(a1-6)]Man(b1-4)GlcNAc(b1-4)[Fuc(a1-6)]GlcNAc
In short: as §1

[28] = target: GlcNAc(b1-3)Gal(b1-4)GlcNAc(b1-3)Gal(b1-4)GlcNAc
In short: as §1

[29] = target: GlcNAc(b1-3)Gal(b1-4)GlcNAc(b1-3)GalNAc
In short: as §1

[30] = target: GlcNAc(b1-4)GlcNAc(b1-4)GlcNAc
In short: as §1

[31] = target: GlcNAc(b1-4)GlcNAc(b1-4)GlcNAc(b1-4)GlcNAc(b1-4)GlcNAc
In short: as §1

[32] = target: GlcNAc(b1-4)GlcNAc(b1-4)GlcNAc(b1-4)GlcNAc(b1-4)GlcNAc(b1-4)GlcNAc
In short: as §1

[33] = target: Neu5Ac(a2-3)Gal(b1-4)GlcNAc(b1-2)Man
In short: as §1

[34] = target: Neu5Ac(a2-3)Gal(b1-4)GlcNAc(b1-3)Gal(b1-4)GlcNAc(b1-3)GalNAc
In short: as §1

[35] = target: Neu5Ac(a2-3)Gal(b1-4)GlcNAc(b1-3)Gal(b1-4)GlcNAc(b1-3)[Neu5Ac(a2-3)Gal(b1-4)GlcNAc(b1-3)Gal(b1-4)GlcNAc(b1-6)]GalNAc
In short: as §1

[36] = target: Neu5Ac(a2-6)Gal(b1-4)GlcNAc(b1-2)[Neu5Ac(a2-6)Gal(b1-4)GlcNAc(b1-4)]Man(a1-3)[GlcNAc(b1-4)][Neu5Ac(a2-6)Gal(b1-4)GlcNAc(b1-2)[Neu5Ac(a2-6)Gal(b1-4)GlcNAc(b1-6)]Man(a1-6)]Man(b1-4)GlcNAc(b1-4)GlcNAc
In short: as §1

[37] = target: Neu5Ac(a2-6)Gal(b1-4)GlcNAc(b1-3)Gal(b1-4)GlcNAc(b1-6)[Gal(b1-3)]GalNAc
In short: as §1

[38] = target: Neu5Ac(a2-6)Gal(b1-4)GlcNAc(b1-6)GalNAc
In short: as §1

[39] = target: Neu5Ac(a2-6)Gal(b1-4)GlcNAc6S
In short: as §1

[40] = target: Neu5Ac(a2-6)GlcNAc(b1-4)GlcNAc(b1-4)GlcNAc
In short: as §1

[41] = target: Neu5Ac(a2-8)Neu5Ac(a2-8)Neu5Ac(a2-3)Gal(b1-4)Glc
In short: as §1

Neu5Gc(a2-6)GalNAc = target: Neu5Gc(a2-6)GalNAc
In short: as §1

B1: WGA (Triticum vulgare) (protein)
chain: QRCGEQGSNMECPNNLCCSQYGYCGMGGDYCGKGCQNGACWTSKRCGSQAGGATCPNNHCCSQYGHCGFGAEYCGAGCQGGPCRADIKCGSQSGGKLCPNNLCCSQWGFCGLGSEFCGGGCQSGACSTDKPCGKDAGGRVCTNNYCCSKWGSCGIGPGYCGAGCQSGGCDAVFAGAITANSTLLAE
[1]
  glycan array binding signal (z-score): -0.344
[2]
  glycan array binding signal (z-score): -0.173
[3]
  glycan array binding signal (z-score): -0.197
[4]
  glycan array binding signal (z-score): -0.297
[5]
  glycan array binding signal (z-score): -0.365
[6]
  glycan array binding signal (z-score): -0.364
[7]
  glycan array binding signal (z-score): -0.359
[8]
  glycan array binding signal (z-score): -0.309
[9]
  glycan array binding signal (z-score): -0.082
[10]
  glycan array binding signal (z-score): -0.299
[11]
  glycan array binding signal (z-score): 3
[12]
  glycan array binding signal (z-score): -0.381
[13]
  glycan array binding signal (z-score): -0.328
[14]
  glycan array binding signal (z-score): -0.373
[15]
  glycan array binding signal (z-score): -0.172
[16]
  glycan array binding signal (z-score): -0.341
[17]
  glycan array binding signal (z-score): -0.132
[18]
  glycan array binding signal (z-score): 0.022
[19]
  glycan array binding signal (z-score): 0.244
[20]
  glycan array binding signal (z-score): -0.275
Gal6P(b1-4)GlcNAc
  glycan array binding signal (z-score): -0.418
Gal6S(b1-4)GlcNAc6S
  glycan array binding signal (z-score): -0.371
[21]
  glycan array binding signal (z-score): -0.316
GalNAc(b1-4)GlcNAc
  glycan array binding signal (z-score): 2.78
[22]
  glycan array binding signal (z-score): 2.71
[23]
  glycan array binding signal (z-score): 2.8
Glc(b1-4)Glc
  glycan array binding signal (z-score): -0.351
[24]
  glycan array binding signal (z-score): 2.77
[25]
  glycan array binding signal (z-score): 2.56
[26]
  glycan array binding signal (z-score): 3.16
[27]
  glycan array binding signal (z-score): 1.15
[28]
  glycan array binding signal (z-score): 1.71
[29]
  glycan array binding signal (z-score): -0.359
[30]
  glycan array binding signal (z-score): 3.8
[31]
  glycan array binding signal (z-score): 5.62
[32]
  glycan array binding signal (z-score): 5.15
[33]
  glycan array binding signal (z-score): -0.304
[34]
  glycan array binding signal (z-score): -0.353
[35]
  glycan array binding signal (z-score): -0.001
[36]
  glycan array binding signal (z-score): -0.366
[37]
  glycan array binding signal (z-score): -0.248
[38]
  glycan array binding signal (z-score): -0.307
[39]
  glycan array binding signal (z-score): -0.359
[40]
  glycan array binding signal (z-score): 3.14
[41]
  glycan array binding signal (z-score): -0.35
Neu5Gc(a2-6)GalNAc
  glycan array binding signal (z-score): -0.324
